MRP resist rev – compounds reversing MRP-mediated drug resistance. H69AR cells + 2 uM doxorubicin, CellTiter-Glo, 72 h. 85,000 tested, 0.04% active. AID 602. differential viability (reversal), % at 10 µM;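 active means viability drop by adding the cancer drug above about 55%, with treated viability meeting a 40% cutoff, limit read from the data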;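 further: larger differential means the compound sensitizes cells more to doxorubicin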
NFkB transloc inh – blocks IL-1B driven NFkB nuclear translocation in HUVEC cells | AID 796 | HUVEC IL-1B NFkB p65 nuclear translocation imaging | 94,000 tested, 0.43% active | inhibition, % at 2 µM;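 active means inhibition above about 30% together with a positive call from visual inspection of the well image, limit read from the data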;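 further: nuclear over cytoplasmic p65 intensity ratio measured by imaging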
IL1B cytotox – toxic to HUVEC cells under IL-1B stimulation. HUVEC cell count loss, Hoechst imaging, IL-1B stimulated. cell count reduction, % at 2 µM. 94,000 tested, 0.41% active. AID 845;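 active means cell count reduction more than 3 SD above the screen-wide mean, cut at about 70% in these data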
sdo1 growth – sdo1-depleted yeast growth rescue. S. cerevisiae sdo1-depleted JHY4D growth rescue, OD600 30 h; active compounds read high; pdr5 snq2 efflux-pump mutant strain. z-score at 10 µM. 140,000 tested, 0.21% active. AID 817;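 active means z-score above 3 at both the 24 hr and the 30 hr optical density reads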
MRP-1 activ – activators of MRP-1. H69AR cells + doxorubicin, viability rescue, CellTiter-Glo. viability increase, % at 10 µM. 140,000 tested, 0.61% active. AID 799;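 active means viability gain under doxorubicin at or above a set limit, the compound median plus 3 SD, cut at about 4.7% in these data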;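 further: MRP-1 overexpressing cells given doxorubicin 25 µM after compound pretreatment; 18-22 h compound pretreatment then 72 h with doxorubicin before readout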
NFkB transloc pot – enhances IL-1B driven NFkB nuclear translocation | HUVEC IL-1B NFkB p65 nuclear translocation imaging | activation, % at 2 µM | 94,000 tested, 0.3% active;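 active means activation above 40%, about the mean plus 3 SD, also judged a hit on visual image review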;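 further: percent activation is computed from the nuclear over cytoplasmic p65 intensity ratio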
sdo1 rescue conf – SDO1-depleted yeast growth rescue confirmation; OD recovery (no concentration beside the values); 440 tested, 44% active; shares compounds with sdo1 growth; S. cerevisiae JHY4D (SDO1-depleted) growth rescue, OD600, 30 h; active compounds read high; efflux-deficient strain, SNQ2 and PDR5 mutated;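 active means yeast growth recovered at 30 hours, either rising with dose fitted slope above 0.001 or with average optical density gain above 0.07, some results past the limit were not filed as active; inactive means growth falling with dose or no effect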
Numbers stand for hits; – = inactive; · = not tested or not shown. Sampled rows, rich in hits. Any-hit rate of the full collection: about 1.4%.

SMILES | MRP resist rev | NFkB transloc inh | IL1B cytotox | sdo1 growth | MRP-1 activ | NFkB transloc pot | sdo1 rescue conf
O=C(Cc1coc(-c2ccc(F)cc2)n1)Nc1ccccc1 | · | · | · | 3.2 | – | · | –
CCOC(=O)CSc1nnc2c(n1)C1(C)CCC2C1(C)C (stereo not given) | · | – | – | – | – | – | ·
O=C(NCc1ccccc1)c1cccc(Br)n1 | · | · | · | 15 | – | · | –
CCC1CCC(c2nnc(-c3ccc([N+](=O)[O-])cc3)o2)CC1 (stereo not given) | · | · | · | – | – | · | ·
O/N=C/c1cc(Cl)ccc1OCc1cccc2ccccc12 | · | – | – | – | – | – | ·
COc1ccc2nc(/C=N/NC(=O)[C@H](C)NC(=O)OC(C)(C)C)ccc2c1 | · | · | · | – | – | · | ·
O=C(CNc1ccccc1)Nc1ccc(F)cc1 | – | – | – | – | – | – | ·
COc1ccc(C2c3c(oc4ccccc4c3=O)C(=O)N2CCCN2CCOCC2)cc1 (stereo not given) | – | – | – | · | · | – | ·
CN(C)CCCNC(=O)C1CCNCC1 | – | · | · | 3.1 | – | · | 0.1
Clc1ccccc1Cn1nnc2c(NCC3CC3)ncnc21 | – | – | – | – | – | – | ·
COc1ccc(NC(=O)CSc2nc3ccccc3c(=O)n2CCCN2CCCCC2)c(OC)c1 | – | – | – | – | – | – | ·
Cc1ccc(C(=O)NCC(=O)OCC(=O)c2ccc3c(c2)OCCO3)cc1C | · | – | – | 3.1 | – | – | –
CSc1nsc(SC)c1C(=O)N1CCN(S(=O)(=O)c2ccc(C)cc2)C1C (stereo not given) | – | – | – | 3.9 | – | – | –
COC(=O)c1cn(C(=O)c2ccco2)c2ccccc12 | – | – | – | – | – | – | ·
COC(=O)c1c(C(=O)OC)c2cc(C)ccn2c1Cl | – | – | – | 11 | – | – | 0.084
CCOc1ccc(NC(=O)c2ccncc2)cc1 | – | – | – | 4.1 | – | – | –
Cc1ccc(C)c2c3c([nH]c12)-c1nonc1CC3 | – | – | – | – | – | – | ·
COC(=O)c1ccc(CSc2nnc(NC(=O)C3CC(=O)N(Cc4ccc(C)cc4)C3)s2)cc1 (stereo not given) | · | · | · | – | – | · | ·
CC(C)CNC(=O)NC1C(NC(=O)NCC(C)C)N(C)C(=O)N1C (stereo not given) | – | – | – | 4.4 | – | – | 0.073
COC(=O)c1sccc1NC(=O)c1ccc(OC)c(OC)c1 | – | – | – | – | – | – | –
Cc1cccc(OCCC(=O)Nc2ccc(F)c(Cl)c2)c1 | · | · | · | – | – | · | ·
COC(=O)Nc1ccc(=O)n(Cc2c(Cl)cccc2Cl)c1 | · | – | – | – | – | – | ·
COC(=O)c1ccc2c(c1)C(=O)/C(=C/c1ccc(O)cc1)O2 | · | · | · | 3.5 | – | · | –
O=C(CN1C(=O)C2C3C=CC(C4CC34)C2C1=O)OCC(=O)c1ccccc1 (stereo not given) | · | · | · | – | – | · | ·
COc1cccc2c1nc(C)c1cc(C)oc12 | – | – | – | – | – | – | ·
SMILES | MRP resist rev | NFkB transloc inh | IL1B cytotox | sdo1 growth | MRP-1 activ | NFkB transloc pot | sdo1 rescue conf
Cc1cc(C)c(Cc2c(C)nc3c(C(=O)NCc4ccco4)cnn3c2C)c(C)c1 | – | – | – | – | – | – | ·
CCC(C)[C@@H](NC(=O)OC(C)(C)C)c1nnc(S(=O)(=O)Cc2cccc(C)c2)o1 (stereo not given in full) | – | – | – | 5.6 | – | – | 0.11
O=C(Nc1cc([N+](=O)[O-])ccc1Cl)C(Sc1ccccc1)c1ccccc1 (stereo not given) | · | · | · | 11 | – | · | –
O=C(COc1ncnc2ccccc12)Nc1cccc(S(=O)(=O)N2CCOCC2)c1 | · | · | · | 3.6 | – | · | –
O=C(NC(=S)NCc1ccccc1)c1ccccc1F | · | – | – | – | – | – | ·
Cc1c(C#N)c2ncn(CCCN(C)C)c(=O)c2n1-c1ccccc1 | – | – | – | 3.6 | – | – | 0.1
CCNC(=S)N(CCc1c(C)[nH]c2ccccc12)Cc1cc(OC)c(OC)c(OC)c1 | · | · | · | – | – | · | ·
CN=C1S/C(=C\c2ccc(N3CCOCC3)cc2C)C(=O)N1C | · | · | · | – | – | · | ·
COc1ccccc1OC(C)C(=O)O (stereo not given) | · | – | – | 5.2 | – | – | –
CCOc1ccc(C(=O)NC(=S)NCc2cccnc2)cc1 | · | · | · | – | – | · | 0.11
O=C1NCCCC1C(=O)N/N=C/c1ccccc1 (stereo not given) | · | – | – | – | – | – | ·
CCCc1nn(C)c(C(=O)Nc2cccc(CC)c2)c1Cl | · | · | · | – | – | · | ·
Fc1ccc(Sc2cc(Cl)c(-c3ccccc3)nn2)cc1 | · | – | – | – | – | – | ·
Cc1sc2ncnc(NCCc3ccc(S(N)(=O)=O)cc3)c2c1C | · | – | – | – | – | – | ·
CCN(C(=S)NC(=O)CCc1ccccc1)c1ccccc1 | · | · | · | – | – | · | ·
Cc1cccc(NC(=O)C2(c3ccc([N+](=O)[O-])cc3)CCCC2)c1 | · | – | – | 6.5 | – | – | –
CCCc1nn(C)c(C(=O)Nc2ccc3ccccc3c2)c1Cl | · | · | · | 4.1 | – | · | 0.096
COc1cc(NC(=O)c2cccc(C)c2)c(Cl)cc1[N+](=O)[O-] | · | · | · | – | – | · | ·
Cc1ccc(NC(=O)CC2SC(=O)N(c3ccccc3)C2=O)cc1 (stereo not given) | – | – | – | – | – | – | ·
Cc1ccccc1N1CCN(Cc2c[nH]c3ccccc23)CC1 | – | – | – | 7.5 | – | – | –
Cc1nc2ncnn2c(C)c1CCC(=O)O | – | – | – | 3.9 | – | – | 0.099
Cc1ccc(C(C)C)c(OCC(=O)NNC(=O)C(C(C)C)N2C(=O)c3ccccc3C2=O)c1 (stereo not given) | · | · | · | – | – | · | ·
CC(=O)N1CCN=C1SCc1cccc(C(F)(F)F)c1 | – | – | – | – | – | – | ·
Cc1cc(C)nc(Nc2ncc(O)n2-c2ccc(C)c(C)c2)n1 | – | – | – | 5.9 | – | – | 0.077
COc1ccc(C2CCCN2C(=O)Nc2ccccc2)cc1OC (stereo not given) | – | – | – | – | – | – | ·
SMILES | MRP resist rev | NFkB transloc inh | IL1B cytotox | sdo1 growth | MRP-1 activ | NFkB transloc pot | sdo1 rescue conf
Cc1ccc(C(c2nnnn2C2CCCC2)N2c3ccccc3CC2C)cc1 (stereo not given) | · | · | · | – | – | · | ·
CCOc1ccc(C2c3c(oc4ccccc4c3=O)C(=O)N2CCCN2CCOCC2)cc1OCC (stereo not given) | – | · | · | – | – | · | –
COc1cccc2c1OCC/C2=N\NC(=O)COc1ccc(C)cc1 | · | · | · | – | – | · | –
Nc1c(N2CCOCC2)cc(Cl)c2nonc12 | – | – | – | 6 | – | – | –
Cc1ccc2nc(/C(C#N)=C\c3ccc([N+](=O)[O-])o3)[nH]c2c1 | · | 37.5 | – | – | – | – | ·
CC(C)OCCCNC(=O)NC12CC3CC(CC(C3)C1)C2 | – | – | – | 9.4 | – | – | 0.079
O=C(CC1S/C(=N/N=C/c2c[nH]c3ccccc23)NC1=O)Nc1ccccc1 (stereo not given) | · | · | · | 3.9 | – | · | 0.085
Cc1cccc(NC2SC(=O)N(c3ccccc3)C2=O)c1 (stereo not given) | – | – | – | – | – | – | ·
